Measured values from PubChem BioAssay (Tox21).
Results filed as inconclusive are left out. Activity calls are given as the source filed them. Unless noted, the call rests on the fitted dose curve.

Assay: qHTS assay to identify small molecule agonists of the NFkB signaling pathway (AID 1159509; active means well fitted curve in the direction sought with a large enough effect in the signal ratio in the repeat runs, not every such curve was filed as active; the % refers to the signal ratio)
Settings: NFkB-bla ME-180 cells, beta-lactamase FRET ratio, 5 h; series mostly up to 61 µM
Summary of the method: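 NFkB-bla ME-180 cells carry a beta-lactamase reporter under an NF-kB response element. They were plated overnight, then exposed to compounds for 5 h at 37 C. Read-out is LiveBLAzer FRET after 1.5 hr at room temperature (405 nm excitation; 460/530 nm emission).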

Structure (SMILES)	outcome
NCCNc1cccc2ccccc12	inactive
CC(C)CC(C)CC(O)CC(C)C (configuration not stated)	inactive
CC1=C(/C=C/C(C)=C/C=C/C(C)=C/C(=O)O)C(C)(C)CCC1	inactive
NC(N)=NC(N)=NCCc1ccccc1	inactive
COc1cc2c(c(OC)c1OC)-c1ccc(OC)c(=O)cc1[C@@H](NC(C)=O)CC2	inactive
CCOC(=O)C(C)(C)Oc1ccc(Cl)cc1	inactive
Cc1cccc(C)c1O	inactive
NC(=O)N1c2ccccc2C=Cc2ccccc21	inactive
C=CCOC(=O)CC(C)C	inactive
CCN(CC)CCOC(=O)c1ccc(N)cc1	inactive
CC(=O)Oc1ccccc1C(=O)O	inactive
CC(=O)OC/C=C(C)/C=C/C=C(C)/C=C/C1=C(C)CCCC1(C)C	inactive
Nc1ccc(N=Nc2ccccc2)c(N)n1	inactive
O=C1CCCCCN1	inactive
CN(C)Cc1cc(CN(C)C)c(O)c(CN(C)C)c1	inactive
CC(C)(C)CC(C)(C)c1ccc(O)c(-n2nc3ccccc3n2)c1	inactive
N[C@@H](Cc1c[nH]c2ccc(O)cc12)C(=O)O	inactive
C1CNCCN1	inactive
COc1ccccc1O	inactive
OC[C@@H](O)[C@@H](O)[C@H](O)[C@H](O)CO	inactive
C#C[C@]1(O)CC[C@H]2[C@@H]3CCc4cc(O)ccc4[C@H]3CC[C@@]21C	inactive
NC(=O)c1ccc([N+](=O)[O-])cc1Cl	inactive
C[C@]12CC[C@@H]3c4ccc(O)cc4CC[C@H]3[C@@H]1CCC2=O	inactive
COc1ccccc1NC(=O)CC(C)=O	inactive
O=C1OC(c2ccc(O)cc2)(c2ccc(O)cc2)c2ccccc21	inactive
C#C[C@]1(O)CC[C@H]2[C@@H]3CCC4=CC(=O)CC[C@@H]4[C@H]3CC[C@@]21CC	inactive
C[C@]12CC[C@@H]3c4ccc(O)cc4C[C@@H](CCCCCCCCCS(=O)CCCC(F)(F)C(F)(F)F)[C@H]3[C@@H]1CC[C@@H]2O (some centres not stated)	inactive

Assay: qHTS assay to identify small molecule agonists of the NFkB signaling pathway - cell viability counter screen (AID 1159515); further: nearly all actives have a fitted effect of over 55% in size
Settings: NFkB-bla ME-180 viability, CellTiter-Glo luminescence, 5 h; series mostly up to 61 µM
Summary of the method: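 5 hr compound treatment of NFkB-bla ME-180 cells (2,000/well, seeded overnight beforehand), followed by reporter substrate for 1.5 hr. CellTiter-Glo added afterward; luminescence after 30 min RT.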

Structure (SMILES)	outcome
NCCNc1cccc2ccccc12	inactive
CC(C)CC(C)CC(O)CC(C)C (configuration not stated)	inactive
CC1=C(/C=C/C(C)=C/C=C/C(C)=C/C(=O)O)C(C)(C)CCC1	inactive
NC(N)=NC(N)=NCCc1ccccc1	inactive
COc1cc2c(c(OC)c1OC)-c1ccc(OC)c(=O)cc1[C@@H](NC(C)=O)CC2	inactive
CCOC(=O)C(C)(C)Oc1ccc(Cl)cc1	inactive
Cc1cccc(C)c1O	inactive
NC(=O)N1c2ccccc2C=Cc2ccccc21	inactive
C=CCOC(=O)CC(C)C	inactive
CCN(CC)CCOC(=O)c1ccc(N)cc1	inactive
CC(=O)/C=C/C1=C(C)CCCC1(C)C	inactive
CC(=O)Oc1ccccc1C(=O)O	inactive
CC(=O)OC/C=C(C)/C=C/C=C(C)/C=C/C1=C(C)CCCC1(C)C	inactive
Nc1ccc(N=Nc2ccccc2)c(N)n1	inactive
O=C1CCCCCN1	inactive
CN(C)Cc1cc(CN(C)C)c(O)c(CN(C)C)c1	inactive
C/C=C/c1ccc(O)c(OC)c1	inactive
CC(C)(C)CC(C)(C)c1ccc(O)c(-n2nc3ccccc3n2)c1	inactive
N[C@@H](Cc1c[nH]c2ccc(O)cc12)C(=O)O	inactive
C1CNCCN1	inactive
CC(C)=CCC/C(C)=C/CO	inactive
COc1ccccc1O	inactive
OC[C@@H](O)[C@@H](O)[C@H](O)[C@H](O)CO	inactive
C#C[C@]1(O)CC[C@H]2[C@@H]3CCc4cc(O)ccc4[C@H]3CC[C@@]21C	inactive
NC(=O)c1ccc([N+](=O)[O-])cc1Cl	inactive
C[C@]12CC[C@@H]3c4ccc(O)cc4CC[C@H]3[C@@H]1CCC2=O	inactive
COc1ccccc1NC(=O)CC(C)=O	inactive
O=C1OC(c2ccc(O)cc2)(c2ccc(O)cc2)c2ccccc21	inactive
C#C[C@]1(O)CC[C@H]2[C@@H]3CCC4=CC(=O)CC[C@@H]4[C@H]3CC[C@@]21CC	inactive
C[C@]12CC[C@@H]3c4ccc(O)cc4C[C@@H](CCCCCCCCCS(=O)CCCC(F)(F)C(F)(F)F)[C@H]3[C@@H]1CC[C@@H]2O (some centres not stated)	inactive
